Bioassay records (PubChem BioAssay)
Cruzain Triton = cruzain (T. cruzi) inhibition with detergent; P25779; purified cruzain, Z-FR-AMC fluorescence, 0.01% Triton; Potency, µM, actives largely listed as inhibitors; 200,000 compounds, 0.43% hits; AID 1478; note: nearly all actives have a fitted effect of over 40% in size
Target sequence (P25779 123-467 limits assumed): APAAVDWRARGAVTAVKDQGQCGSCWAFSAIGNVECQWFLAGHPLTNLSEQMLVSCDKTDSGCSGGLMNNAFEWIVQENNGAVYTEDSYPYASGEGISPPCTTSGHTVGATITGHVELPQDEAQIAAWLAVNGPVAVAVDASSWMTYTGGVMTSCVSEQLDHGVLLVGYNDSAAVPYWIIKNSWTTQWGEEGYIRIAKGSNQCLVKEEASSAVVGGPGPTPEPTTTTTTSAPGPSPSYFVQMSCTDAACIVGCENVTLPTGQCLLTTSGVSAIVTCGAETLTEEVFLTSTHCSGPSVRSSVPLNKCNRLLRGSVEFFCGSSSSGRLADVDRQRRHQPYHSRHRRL
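Enzyme 1.5 nM, Z-FR-AMC 2 uM, NaOAc 100 mM pH 5.5, DTT 5 mM, Triton X-100 0.01%; 15 min RT compound preincubation; kinetic ex360/em450, 60 s delta.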
Cruzain noTriton = inhibitors of Trypanosoma cruzi cruzain without detergent | P25779 | purified cruzain, Z-FR-AMC fluorescence, no detergent | Potency, µM, most hits filed as inhibitors | 200,000 compounds, 2.3% hits | AID 1476; note: nearly all actives have a fitted effect of over 40% in size
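Purified cruzain at 1.5 nM, pre-incubated 15 min with compound at room temperature in 100 mM sodium acetate pH 5.5, 5 mM DTT, 0.00005% Triton X-100. Reaction started with 2 uM Z-FR-AMC; AMC fluorescence increase over 60 s gives rate.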
Large screens that a line does not name were inactive. Rows were chosen to be rich in hits. Some 2.5% of all compounds tested hit in one or more screens of this group. Calls come from the whole dose curve; as a rule, active = well fitted curve in the direction sought with a large enough effect; inconclusive = small, poorly fitted or top-dose-only effect, or another doubt; inactive = no such curve, though single readings can be large; an effect the other way counts as inactive or inconclusive.

O=C(Nc1ncc(Cc2cc(Cl)ccc2Cl)s1)c1ccc([N+](=O)[O-])cc1	Cruzain noTriton 13µM
COc1ccc2[nH]cc(CCNc3ncnc4ccc(-c5ccoc5)cc34)c2c1	none
O=C(CN1C(=O)c2ccccc2C1=O)Nc1ccc2c(c1)OCO2	none
Cc1ccc(N2C(=O)N(Cc3cc(=O)n4ccccc4n3)c3ccccc3S2(=O)=O)cc1Cl	none
Cc1cccc(C(=O)N/N=C/c2ccncc2)c1	none
Cc1cc(C(=O)CSc2nn(-c3ccccc3)c(=S)s2)c(C)n1Cc1ccco1	Cruzain noTriton 25µM
CC(=O)c1nnn(-c2nc(N)nc(N(c3ccccc3)c3ccccc3)n2)c1C	Cruzain noTriton inconclusive
O=C(Nc1cccc(F)c1)N1CCCC2(CCN(S(=O)(=O)c3ccccc3)CC2)C1	none
COc1ccc(N=Nc2nc(-c3ccccc3)c(-c3ccccc3)[nH]2)cc1	Cruzain noTriton 25µM
CC(C)C(=O)NC(c1ccco1)c1ccc2cccnc2c1O (stereo not given)	none
Cc1cc(C)c2cc(CN(CCN3CCCC3)C(=O)Nc3ccc(F)cc3)c(=O)[nH]c2c1	Cruzain noTriton inconclusive
CCc1ccc(NC(=O)C2CCN(S(=O)(=O)c3ccc4[nH]c5c(c4c3)CCCCC5)CC2)cc1	Cruzain noTriton 10µM
CCOC(=O)c1ccc(NC(=O)Cn2c(=O)cc(C)c3c(C)nn(-c4ccc(CC)cc4)c32)cc1	none
O=C(Nc1ccc(Cl)cc1)NC1CCCCC1	none
CC1CCC(C(C)C)C(OC(=O)C2=C3c4ccccc4S(=O)(=O)N3CC2)C1 (stereo not given)	Cruzain Triton inconclusive, Cruzain noTriton 31.6µM
O=C1C(NS(=O)(=O)c2cccs2)=C(N2CCN(c3cccc(Cl)c3)CC2)C(=O)c2ccccc21	Cruzain noTriton 12.6µM
C/C(=N\NC(=O)c1ccc(Cl)c(Cl)c1)c1ccc(Br)s1	Cruzain noTriton 25.1µM
CC1=C(C(=O)Nc2ccccc2Cl)C(c2cccc(O)c2)n2ncnc2N1 (stereo not given)	none
Cc1c(O)c(O)cc2c1oc1c3ccccc3oc(=O)c21	Cruzain noTriton inconclusive
COc1ccc(OC)c(/C=N/NC(=O)CC2C(=O)NN=C2C)c1 (stereo not given)	Cruzain noTriton 31.6µM
O=C1CCCN1CCCNc1ncnc2c1[nH]c1ccc(Cl)cc12	Cruzain Triton 25µM, Cruzain noTriton 16µM
Cc1ccc(S(=O)(=O)NNC(=S)NC(=O)c2ccc([N+](=O)[O-])cc2)cc1	Cruzain Triton inconclusive, Cruzain noTriton 3.98µM
O=C(CN1N=C(c2ccccc2)CCC1=O)NCc1ccc(F)cc1Cl	none
Cn1cc(S(=O)(=O)N2CCCCCC2)cc1C(=O)N1CCN(c2cccc(Cl)c2)CC1	Cruzain noTriton inconclusive
CCOC(=O)CSc1nc2cc3c(cc2c(=O)n1CCCCCC(=O)NCc1ccc2c(c1)OCO2)OCO3	none
CCCCOc1ccc(S(=O)(=O)Nc2ccc(NC(C)=O)cc2)cc1	none
Cc1ccc(C)c2[nH]c(=O)c(CN(CCN3CCCC3)C(=O)Nc3cccc(Cl)c3)cc12	Cruzain noTriton 25µM
Cc1ccc(S(=O)(=O)NC(=O)NCc2ccccc2)cc1	none
COC(=O)c1ccc2c(=O)[nH]c(CN3c4ccccc4CC3C)nc2c1 (stereo not given)	Cruzain noTriton inconclusive
CS(=O)(=O)Nc1nnc(SCC(=O)Nc2cccc([N+](=O)[O-])c2)s1	none
CCn1c2ccccc2c2cc(N)ccc21	Cruzain noTriton 7.9µM
O=S(=O)(c1ccc(Cl)c(Cl)c1)N1CCc2nc3ccccc3n2CC1	Cruzain noTriton 10µM
O=[N+]([O-])c1ccc(N/N=C/c2c[nH]c3ccccc23)c(S(=O)(=O)Nc2ccc(Cl)cc2)c1	Cruzain noTriton inconclusive
COc1ccc(Cn2c(CCC(=O)Nc3ccc(OC)c(Cl)c3)nc3cccnc32)cc1	none
CN(Cc1ccco1)c1nc(-c2ccccc2C(F)(F)F)nc2ccccc12	none
Cc1[nH]c2ccccc2c1/C=N/Nc1ccc(F)cc1F	Cruzain noTriton inconclusive
COC(=O)/C=C1\S/C(=N/N=C/c2ccccc2)NC1=O	none
CCc1ccc(/C=N/NC(=O)c2cc(-c3ccccc3OC)nc3ccccc23)s1	none
CCN(CC)CCSc1nnc2c3cc(F)ccc3n(CC)c2n1	Cruzain Triton 25µM, Cruzain noTriton 25µM
CCCCCCC(=O)N=Nc1c(O)[nH]c2ccc([N+](=O)[O-])cc12	Cruzain noTriton 25.1µM
N#Cc1c(NC2CCCCC2)nc(-c2ccco2)c2c1CCCC2	Cruzain Triton 16µM, Cruzain noTriton 25µM
COc1cccc(NC(=O)C2C3CCC4C(CCC32)C4(Cl)Cl)c1 (stereo not given)	none
Cc1ccc(-n2nc(CO)c(C(=O)NCCO)n2)cc1	none
Cc1ccc(NS(=O)(=O)c2ccc(Cl)c(NC(=S)NC(=O)C3CCCCC3)c2)cc1Cl	Cruzain noTriton 31.6µM
COc1ccc(N2C(=O)CC(S/C(N)=N/N=C(\C)c3cccs3)C2=O)cc1 (stereo not given)	none
CC(=O)c1nn(-c2cccc(Br)c2)cc1C(=O)c1ccc(Br)cc1	Cruzain noTriton 12.6µM
CC1CCCCN1S(=O)(=O)c1ccc(C(=O)Nc2ccccc2-c2nc3ccccc3[nH]2)cc1 (stereo not given)	Cruzain noTriton inconclusive
CC(C)(C)c1ccc(C2Sc3ccccc3NC3=C2C(=O)c2ccccc23)cc1 (stereo not given)	Cruzain noTriton 7.9µM
Cc1cc(-c2nc3ncccc3o2)ccc1N	Cruzain Triton 28µM, Cruzain noTriton inconclusive
O=C(CSc1ncnc2scc(-c3ccc(F)cc3)c12)c1ccc2c(c1)OCCO2	Cruzain noTriton inconclusive
CCCCOc1ccc(CNC(=O)NS(=O)(=O)c2ccc(OCC(C)C)cc2)cc1	Cruzain noTriton 7.94µM
O=C(NCc1ccc(Cl)cc1)c1cc(S(=O)(=O)N2CCCCC2)c[nH]1	Cruzain Triton inconclusive, Cruzain noTriton 20µM
O=C(NCc1ccc(F)cc1)c1cc2c(s1)-c1ccccc1SC2	Cruzain noTriton inconclusive
Cc1sc2ncnc(SCC(=O)c3cccs3)c2c1C	Cruzain noTriton inconclusive
Clc1ccccc1CNCCCSc1nnnn1-c1ccccc1	none
Cc1ccc(/C=C(\C#N)C(=O)Nc2cccc(Br)c2)o1	Cruzain noTriton 12.6µM
COc1ccc(OC)c(CCNC(=O)c2ccc3c(c2)N(Cc2ccc(C)cc2)CCS3)c1	none
CCc1cccc(C)c1NC(=O)Nc1csc2c1CCCC2	none
CC(C)(C)C(=O)NCCc1csc2nc(-c3ccc(F)cc3)nn12	none
O=C(N/N=C/c1cn(-c2ccccc2)nc1-c1cccs1)c1ccccc1F	Cruzain noTriton 32µM
CCOc1ccc(C2c3[nH]c4ccccc4c3CCN2C(=O)CCC2CCCC2)cc1 (stereo not given)	Cruzain noTriton inconclusive
O=C(NCc1ccc2c(c1)OCO2)c1ccc2c(c1)N(Cc1ccccc1F)C(=O)c1ccccc1S2	Cruzain noTriton inconclusive
COc1ccc(NC(=O)c2cc3c(=O)n(Cc4cccnc4)ccc3nc2C)cc1Cl	Cruzain noTriton inconclusive
COc1ccc(N2CCN(CCCNC(=O)c3ccc4nc(CCc5ccccc5)oc4c3)CC2)cc1	none
CCc1ccccc1NC(=O)C(CC)Sc1nc2cc3c(cc2c(=O)n1Cc1ccco1)OCO3 (stereo not given)	none
O=C(Nc1nccs1)c1cn(-c2ccccc2)nc1-c1ccccc1	none
